Here are results for 18 compounds from publication PMC5540273 (PLoS ONE, 2017).
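Further: kd values determined as follow-up on hits from a single-replicate KINOMEscan panel screen.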

One assay relates to EPHB6.
By Kd is commonly meant the concentration at which binding is half-saturated. Higher therefore signals a looser complex. In the case of `FC(F)(F)c1ccccc1-c1cc(-c2c[nH]nc2-c2ccccn2)ccn1` [GW679396], the Kd was 8500 nM.

Consider `Nc1ncnc2occ(-c3ccc4c(c3)CCN4C(=O)Cc3cc(F)ccc3F)c12` [GSK2645446], for which binding was put at a Kd of 500 nM.

As to `COC(=O)C(NC(=O)NC1CCN(c2ccnc(Nc3ccc(F)cc3)n2)C1)c1ccccc1` (centres unmarked) [GSK1379712], the Kd came out at 58 nM.

In the case of `COc1ccc(Nc2nccc(N3CCC(NC(=O)C(C)c4ccc(Cl)cc4)CC3)n2)cc1` (centres unmarked) [GSK1379812], the Kd was more than 10000 nM.

The next assay concerns ERBB2.
For `CS(=O)(=O)CCNCc1nc(-c2ccc3ncnc(Nc4ccc(OCc5ccccc5)c(Cl)c4)c3c2)cs1.Cl` [GW582764], the Kd was 4 nM.

Turning to `CS(=O)(=O)CCNCc1nc(-c2ccc3ncnc(Nc4ccc5c(cnn5Cc5ccccc5)c4)c3c2)cs1.Cl.Cl` [GW569716], the Kd was 1.1 nM.

Compound `Cn1cncc1-c1cc2c(Nc3ccc(OCc4ccccc4)cc3)ncnc2cn1` [GW281179] displayed a Kd of 17 nM.

Consider `COc1cc2ncnc(Nc3cccc(Br)c3)c2cc1OC.Cl` [GI230329], for which the Kd came to 85 nM.

The subject of the next assay is T1, ERK8.
T1 construct: gene MAPK15
`Cc1cccc2c(-c3ccncn3)c(-c3ccc(F)cc3)nn12` [GW515532] had a Kd of more than 10000 nM.

`O=C(Nc1n[nH]c2nc(-c3cccs3)c(Br)cc12)C1CC1` [SB-735297] came in with a Kd of 130 nM.

With `O=C(Nc1n[nH]c2cc(-c3ccsc3)ccc12)C1CC1` [SB-732932], binding was characterised by a dissociation constant (Kd) of 48 nM.

For a further assay, the system named is GAK.
With `COc1cccc(C2=C(Nc3cc(Cl)c(O)c(Cl)c3)C(=O)NC2=O)c1` [SB-390767], the Kd was more than 10000 nM.

Consider `c1ccc(-c2ccnc3[nH]ccc23)cc1` [SB-693578], for which the affinity, expressed as Kd, was 3700 nM.

Compound `COc1cc2ncnc(Nc3cccc(Br)c3)c2cc1OC.Cl` [GI230329] displayed a Kd of 29 nM.

The next assay concerns GSK3A.
Compound `COc1ccc(CSc2nnc(-c3ccc4nccn4c3)o2)cc1C(F)(F)F` displayed a Kd of 250 nM.

`O=C(Nc1n[nH]c2nc(-c3ccco3)c(Br)cc12)C1CCN(Cc2ccccc2)C1.O=C(O)[C@H](O)[C@@H](O)C(=O)O` (centres unmarked) [SB-742034]: the Kd is 130 nM.

Take `O=C(Nc1n[nH]c2nc(-c3cccs3)c(Br)cc12)C1CC1` [SB-735297]: binding was characterised by a dissociation constant (Kd) of 91 nM.

`O=c1cc(N2CCOCC2)nc2n(Cc3ccccc3F)ccn12` [GSK2297428] had a Kd of more than 10000 nM.

With `COc1ccc(CSc2nnc(-c3ccc4ncsc4c3)o2)cc1C(F)(F)F`, the Kd is 79 nM.

`O=C(Nc1n[nH]c2nc(-c3cccs3)c(Br)cc12)C1CCCC1` [SB-743341]: binding was put at a Kd of 62 nM.
